An excerpt weighted towards active compounds, which were near 19% of everything screened.
Shiga toxin inh = inhibitors of Shiga toxin in Vero cells; AID 2315; inhibition, % at 38.7 µM; Vero cells, Shiga toxin protein synthesis inhibition reporter; actives 9.2% (n = 290,000); in the data active means inhibition mostly above about 28%, no sharp cut-off; inactive means mostly below about 43%; further: 0% is about no effect
Pf growth 48h = inhibits P. falciparum growth in the first generation, 48 h; P. falciparum luciferase growth in erythrocytes, 48 h; Potency, µM (series often up to 28.7 µM), for the others: at the top dose activity change, negative = inhibition, most hits filed as inhibitors; actives 5.9% (n = 310,000); further: potency means the concentration at half of the fitted maximal effect; on the % scale 0 is the no-effect control and ±100 the full control effect
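A one-generation exposure of luciferase-tagged malaria parasites in RPMI 1640/Albumax erythrocyte culture, 37 C and 5% CO2. Inhibition is inferred from decreased luminescence after adding detection reagent.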
Pf growth 96h = P. falciparum growth inhibition at 96 hour, primary screen for plastid delayed-death inhibitors. P. falciparum luciferase reporter growth, 96 h. Potency, µM (highest dose often 28.7 µM), for the others: top-dose activity change, negative = inhibition, most hits filed as inhibitors. actives 6.9% (n = 320,000). AID 504834; further: potency means the concentration at half of the fitted maximal effect; on the % scale 0 is the no-effect control and ±100 the full control effect
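Parasite growth measured via integrated firefly luciferase reporter in P. falciparum. Infected erythrocytes at 2% hematocrit, 0.05% parasitemia final were treated 96 hours at 37 C under 5% CO2, and luminescence was read.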
Cycloheximide cs = counter-screen hit for Shiga toxin inhibitors, cycloheximide; cell reporter, cycloheximide protein synthesis inhibition counterscreen; max response, %; actives 12% (n = 300,000); in the data active means max response mostly above about 13%, no sharp cut-off; inactive means mostly below about 14%; further: read at 38.3 µM for the half of the compounds with a filed dose; 0% is about no effect
AMA1-RON2 inh = AMA1-RON2 (P. falciparum) interaction inhibition; actives 0.2% (n = 360,000); AlphaScreen AMA1-biotinylated RON2 peptide binding; Potency, µM (titrated, usually from 58.2 µM), without a hit: at the top dose activity change, negative = inhibition, usual class: inhibitors;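 further: potency means the concentration at half of the fitted maximal effect; 0% = vehicle wells and -100% = peptide control; nearly all actives have a fitted effect of over 45% in size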
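AMA1 (3D7) with his tag at 25 nM final met compounds first, then biotinylated RON2 peptide at 25 nM; detection used donor plus acceptor beads, 10 µg/mL apiece, read by AlphaScreen after 30 min at room temperature.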
SARS PLpro yeast = inhibitors of SARS-CoV papain-like protease in yeast; S. cerevisiae expressing SARS-CoV PLpro, growth rescue; Potency, µM (highest dose often 32.9 µM), for the others: at the top dose activity, positive = growth rescue, most hits filed as activators; actives 0.19% (n = 330,000); AID 485353; calls by dose curve; further: potency means the concentration at half of the fitted maximal effect; 0% is about no effect; nearly all actives have a fitted effect of over 55% in size
An asterisk follows results filed as active; i = inactive; ? = inconclusive; nt = no result given. Unless noted, the call rests on the fitted dose curve; in most records, active means well fitted curve in the direction sought with a large enough effect; inconclusive means small, poorly fitted or top-dose-only effect, or another doubt; inactive means no such curve, though single readings can be large; an effect the other way counts as inactive or inconclusive.

SMILES	Shiga toxin inh	Pf growth 48h	Pf growth 96h	Cycloheximide cs	AMA1-RON2 inh	SARS PLpro yeast
O=C(CN1CCc2ccccc2C1)Nc1cc(S(=O)(=O)N2CCOCC2)ccc1N1CCOCC1	6	?	13µM*	-1	7%	0%
Cc1ccc(SCC(=O)Nc2cccc(C(=O)NC(C)(C)C)c2)cc1	14	-2%	31%	2	-15%	-8%
O=C(NCc1ccccc1Cl)C1CCCN(c2nc3ccsc3c(=O)s2)C1 (configuration not stated)	-10	256%	i	-1	nt	-3%
N#CC(=C(O)CN1CCN(c2ccccc2F)CC1)c1nc(-c2ccccc2)cs1	nt	nt	nt	nt	67%	nt
O=C(Nc1nnc(C(F)(F)F)s1)c1ccc(Br)s1	54*	39%	16%	21*	-15%	-4%
CC1CCN(Cc2c(C(=O)O)nnn2-c2nonc2N)CC1	4	19%	1.5µM*	-1	10%	-1%
COc1cc(/C=N/Nc2nc(=O)[nH]nc2C)cc([N+](=O)[O-])c1O	57*	1.2µM*	0.66µM*	25*	91%	-1%
O=C(Nc1ccccc1-c1nnn(CC(=O)N2CCOCC2)n1)c1ccc(F)cc1	23	5%	20%	1	4%	0%
COc1ccc(Cl)cc1NC(=O)CSc1nnc(Cc2cccn2C)n1-c1ccc(F)cc1	-14	13µM*	?	-5	-1%	-1%
O=C(NCc1ccc(OC(F)(F)F)cc1)C1CC(c2ccccc2[N+](=O)[O-])=NO1 (configuration not stated)	-12	52%	28%	2	-6%	-11%
Cc1ccc(Nc2ccc(C(=O)O)cc2N)cc1	52	98%	?	22*	-9%	-9%
N#Cc1ncc(-c2ccc3c(c2)OCCOCCOCCOCCOCCO3)nc1C#N	-8	?	12µM*	-3	-10%	18%
c1ccc(-n2nnnc2-c2cccc3ccccc23)cc1	nt	nt	nt	nt	5%	nt
COc1ccc(CCNc2ncnc3c2[nH]c2cc(OC)c(OC)cc23)cc1OC	-8	?	1.9µM*	-1	?	2%
O=C(N/N=C/c1cccs1)c1n[nH]c2c1CCC2	45*	119%	?	33*	39%	6%
C/C(=N/N=C(/C)c1cccs1)c1cccs1	73*	159%	2%	31*	-5%	-3%
Cc1nn(C)c(C)c1NC(=O)CCl	-10	?	13%	-4	7%	0%
O=[N+]([O-])c1ccc2nc(NS(=O)(=O)c3ccccc3[N+](=O)[O-])sc2c1	3	38%	?	8	0%	-5%
CC(=O)Nc1ccc(NS(=O)(=O)c2cc(Cl)sc2Cl)cc1	-9	-4%	40%	-5	6%	-1%
COc1cccc(C(C)(O)c2nc(-c3cccc4cccnc34)cs2)c1 (configuration not stated)	nt	nt	nt	nt	2%	nt
Oc1c(Cl)cc(Cl)cc1/C=C/c1ccc2cccc(O)c2n1	31	-29%	-21%	7	61%	-1%
COc1ccc(OC)c(C(c2nnnn2CC2CCCO2)N2CCN(C)CC2)c1 (configuration not stated)	12	8%	-22%	-1	6%	3%
O=C(CSCc1c(Cl)cccc1Cl)N1CCOCC1	-4	-3%	3%	2	22%	1%
CCOc1ccc(OCC)c(NC(=O)CN(c2ccc(OC)cc2)S(=O)(=O)c2c(C)noc2C)c1	7	13µM*	?	10	-11%	8%
C[C@H](CO)N1C[C@H](C)[C@H](CN(C)S(C)(=O)=O)OCc2cnnn2CCCC1=O	nt	nt	nt	nt	2%	nt
SMILES	Shiga toxin inh	Pf growth 48h	Pf growth 96h	Cycloheximide cs	AMA1-RON2 inh	SARS PLpro yeast
C/C(N)=C(/C#N)C(=O)CSc1nc2ccccc2c(=O)n1-c1ccc(C)c(Cl)c1	-11	-13%	-12%	1	9%	-9%
CNCCCNC(=O)c1ccc(/C=N/O)nc1	-7	-9%	167%	1	75%	2%
CCCCNC(=O)Nc1ncn[nH]1	-5	24%	23%	-5	-8%	3%
O=C(NCc1ccc2c(c1)OCO2)C1COc2ccccc2O1 (configuration not stated)	34*	59%	?	13	13%	?
CN(C(=O)c1cncc(Br)c1)C1C2CC3CC(C2)CC1C3 (configuration not stated)	25	?	?	19*	0%	-6%
Cc1cc(/C=C2\SC(N)=NC2=O)c(C)n1-c1ccc(F)cc1	16	?	?	20*	-11%	0%
COc1ccccc1CC(=O)N1CCN(S(=O)(=O)c2cccs2)CC1	-14	-16%	15µM*	6	-12%	5%
COC(=O)C(Sc1ccc(Cl)cc1)C1SC(=S)N(Cc2ccccc2)C1=O (configuration not stated)	nt	nt	nt	nt	-5%	nt
CSCCCNC(=O)c1ccccc1OC1CCN(S(C)(=O)=O)CC1	9	34%	1%	9	31%	0%
CCOC(=O)N1CCN(C(=O)C2CCN(S(=O)(=O)CC)CC2)CC1	-19	2%	1.7µM*	-1	3%	-1%
CC(=O)Nc1ccc(NCN2C(=O)[C@@H]3[C@H]4CC[C@H](C4)[C@@H]3C2=O)cc1	-2	19%	28%	-2	-9%	-15%
CCOc1ccccc1NC(=O)C1CCCN1C(=O)OCc1ccccc1 (configuration not stated)	-10	-27%	9.3µM*	-3	12%	1%
Cc1cc(C)c2nc(Nc3nc(-c4ccccc4)cc(=O)[nH]3)nc(C)c2c1	-2	1.7µM*	3.7µM*	10	-6%	1%
O=C1NC(c2ccccc2Cl)=N/C1=C/c1ccco1	61*	15%	-30%	38*	-15%	-1%
Cc1ccsc1/C=C1\CCC(C2CCCC2)C1=O (configuration not stated)	106*	i	-26%	44*	26%	2%
CCc1c(O)nc(SCC(=O)N(CC)CC)[nH]c1=O	3	?	13µM*	-6	18%	0%
Cc1cc(C)nc(NC(=O)c2c(-c3ccccc3Cl)noc2C)c1	1	12%	2%	-3	5%	2%
CCCOc1cccc(C2C(C(=O)c3ccco3)=C(O)C(=O)N2c2nnc(C)s2)c1 (configuration not stated)	-11	10%	-2%	-5	11%	1%
O=C(O)c1ccccc1C(=O)Nc1ccccn1	11	34%	-30%	8	?	5%
CC(=O)Nc1ccc(C(=O)N(C)C(C(=O)Nc2ccc(C)cc2)c2ccccn2)cc1 (configuration not stated)	5	-13%	-22%	-4	15%	-1%
COc1cc2ncc(S(=O)(=O)c3ccccc3)c(N3CCC4(CC3)OCCO4)c2cc1OC	-11	?	17%	-1	-8%	-4%
COc1ccc(-n2c(SC(CN3CCCCC3)CN3CCCC3=O)nc3ccccc3c2=O)cc1 (configuration not stated)	7	?	?	4	-3%	4%
O=C(CCS(=O)(=O)c1ccccc1)Nc1ccc2c(c1)OCO2	112*	78%	?	55*	-17%	-2%
